According to PubChem BioAssay (NCATS):
Results filed as inconclusive are left out. A number with no mark means an inactive call. Calls follow the shape of the dose curve; as a rule, active = well fitted inhibition curve with a large enough effect; inconclusive = small, poorly fitted or top-dose-only effect; inactive = flat fitted curve, though single readings scatter. Where a SMILES comes first, the peptide text is derived from it. [ ]: non-standard residue; d: D form. ξ: configuration not given here. ξPhe(βξ-Me) = CC(c1ccccc1)C(N)C(=O)O; GABA = NCCCC(=O)O

target: Calcium and integrin-binding protein 1 (Homo sapiens) (UniProt Q99828); test: Primary qHTS for Identification of Calcium Integrin Binding Protein 1 (CIB1) Competitor (AID 1508620); settings: CIB1-GST / FITC-alphaIIb peptide fluorescence polarization; series mostly up to 57.7 µM; activity change, negative = inhibition: at the top concentration;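 also: GST tagged CIB1 binding a fluorescein labelled alphaIIb integrin peptide tracer; top concentration of the series differs between compounds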
Sequence (Q99828 whole entry, looked up): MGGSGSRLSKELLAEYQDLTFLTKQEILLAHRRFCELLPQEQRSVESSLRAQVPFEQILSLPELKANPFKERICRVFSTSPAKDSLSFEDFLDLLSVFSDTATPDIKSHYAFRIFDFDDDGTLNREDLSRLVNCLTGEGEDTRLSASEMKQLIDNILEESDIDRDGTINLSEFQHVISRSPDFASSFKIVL
In short: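 CIB1-GST (1 uM final) and compound incubated 15 min at room temperature before adding FITC-alphaIIb peptide tracer (100 nM final). Competition for binding read by fluorescence polarization (ex 480, em 540) after another 15 min at room temperature.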
% is scaled to controls: 0 for no effect and ±100 for the full control effect.

SMILES	activity change, negative = inhibition
C[C@@H]1O[C@@H](O[C@H]2[C@H](O[C@H]3[C@H](O[C@H]4CC[C@@]5(C=O)C(CC[C@]6(C)C5CC=C5C7CC(C)(C)C[C@@H](O)[C@]7(C)CC[C@]56C)C4(C)C)O[C@H](C(=O)O)[C@@H](O)[C@@H]3O)OC[C@@H](O)[C@@H]2O)[C@H](O)[C@H](O)[C@H]1O (some centres undefined)	-3.09% [at 30.2 µM]
OC[C@H]1O[C@@H](n2cnc3c(NCc4ccc(O)cc4)ncnc32)[C@H](O)[C@@H]1O	1.03% [at 114 µM]
O=C(c1ccccn1)c1cnn2c(-c3ccncc3)ccnc12	-3.4% [at 114 µM]
OC[C@H]1O[C@@H](n2cnc3c2NC=NC[C@H]3O)C[C@@H]1O	2.77% [at 114 µM]
CNC(=O)COC(=O)NCCC1CCN(c2cccc(C)n2)CC1	-0.68% [at 114 µM]
CC(=O)OCCC(C)CCC1C(C)(O)CCC2C(C)(C)CCCC21C (centres undefined)	2.18%
Oc1ccc([C@H]2COc3cc(O)ccc3C2)cc1	-0.443% [at 114 µM]
CC1(C)C(O)CCC2(C)C1C(O)C=C1COC(=O)C12O (centres undefined)	3.73% [at 114 µM]
CCC(NC(=O)CC(NC(=O)C(CO)NC(=O)C(CC)NC(=O)c1ccc[nH]1)c1ccccc1)C(=O)O (centres undefined)	4.31% [at 30.2 µM]
C[C@@H]1O[C@@H](OC[C@H]2O[C@@H](OCC3CCC4CC3C4(C)C)[C@H](O)[C@@H](O)[C@@H]2O)[C@H](O)[C@H](O)[C@H]1O (some centres undefined)	-5.09%
COc1ccc(C2=CC(=O)OC2Cc2ccc(O)cc2)c(O)c1 (centres undefined)	5.68%
COC1=CC(=O)C[C@@H](C)[C@]12Oc1cc(OC)cc(OC)c1C2=O	2.85%
CC(=O)O[C@H]1[C@H](Oc2ccccc2COC(=O)C2(O)C=CCCC2=O)O[C@H](CO)[C@@H](O)[C@@H]1O (some centres undefined)	0.362%
CC(C)CC1NC(=O)C(C(C)c2ccccc2)NC(=O)C(C(C)C)NC(=O)C(C)NC(=O)CCCNC(=O)C(Cc2c[nH]c3ccccc23)NC(=O)C(C)NC1=O (stereo not drawn) (cyclo([GABA]AV[ξPhe(βξ-Me)]LAW); configuration not given here)	4.87% [at 30.2 µM]
CC1=CC(=O)C2C(C)(C)CC(O)CC2(C)C1CO (centres undefined)	-2.27% [at 114 µM]
COc1cccc(-n2nc(C(=O)O)cc2-c2ccc(C3CCCCC3)c(Cl)c2)c1	-3.91% [at 114 µM]
CC(c1c[nH]c2ccccc12)C(O)C(=O)O (centres undefined)	1.62% [at 114 µM]
CC(=O)OC[C@]1(O)[C@H]2[C@H](OC(=O)CC(C)C)OC=C(CO[C@@H]3O[C@H](CO)[C@@H](O)[C@H](O)[C@H]3O)[C@H]2C[C@@H]1O	1.32%
C=C(C)C(=O)O[C@H]1C[C@@](C)(OC(C)=O)[C@@]2(O)CC[C@@](C)(O)[C@H](OC(C)=O)[C@@]23OC(=O)C(COC)=C13	-7.51%
CC(C)(O)c1ccc2c(c1)C(O)CC1C(C)(C(=O)O)CCCC21C (centres undefined)	3.29%
C[C@@H]1O[C@@H](O[C@H]2[C@H](O)[C@@H](C(=O)O)O[C@@H](O[C@H]3CC[C@@]4(C)C(CC[C@]5(C)C4CC=C4C6CC(C)(C)CC[C@]6(C(=O)O)CC[C@]45C)C3(C)C)[C@@H]2O[C@@H]2O[C@H](CO)[C@@H](O)[C@H](O)[C@H]2O)[C@H](O)[C@H](O)[C@H]1O (some centres undefined)	2.54% [at 30.2 µM]
C=C[C@H]1[C@H](O[C@@H]2O[C@H](CO[C@@H]3OC[C@](O)(CO)[C@H]3O)[C@@H](O)[C@H](O)[C@H]2O)OC=C2C(=O)OCC[C@H]21	0.387%
C[C@@H]1C[C@H](O[C@@H]2O[C@H](CO[C@@H]3OC[C@](O)(CO)[C@H]3O)[C@@H](O)[C@H](O)[C@H]2O)CC(C)(C)[C@H]1/C=C/[C@@H](C)O	-0.584%
C[C@H]1[C@H](C)CC[C@]2(C(=O)O)CC[C@]3(C)C(=CC[C@@H]4[C@@]5(C)C[C@@H](O)[C@H](O)[C@@](C)(CO)[C@@H]5CC[C@]43C)[C@H]12	4.72% [at 114 µM]
COc1cc(CC(COC2OC(CO)C(O)C(O)C2O)c2cc(/C=C/CO)cc(OC)c2O)ccc1O (centres undefined)	-1.82%
COc1cc(C(=O)OC[C@H]2O[C@H](O[C@@]3(CO)O[C@@H](CO)[C@H](O)[C@H]3O)[C@H](O)[C@@H](O)[C@@H]2O)ccc1O	-2.79%
CC(=O)O[C@H]1[C@H](C)[C@@H](O)[C@H]2[C@@H]1C=C(C(=O)O)[C@H]1C[C@@H]3[C@H]([C@H]21)[C@H]1C(=O)O[C@@H]2CC[C@@]3(C)O[C@]1(O)[C@@H]2C	2.82%
COc1cc(/C=C/C(=O)OC2[C@H](O)CC(O)(C(=O)O)C[C@H]2O)ccc1O (some centres undefined)	0.411%
CCCC1=CC2=C(CO1)C(=O)C(C)(OC(=O)c1c(C)cc(OC)cc1O)C(O)C2 (centres undefined)	-1.09%
